Experimental data published in PMC8384837, “Expanding the binding specificity for RNA recognition by a PUF domain”.

These sequences were tested against PUM1 PUF domain R3-VFD (Homo sapiens, UniProt Q14671 828-1176, C935V;R936F;Q939D) (assay: yeast three-hybrid, YBZ-1, SC-Leu-His + 0.5 mM 3-AT, 4 days). Settings: tags: N-Gal4 AD-HA kept; label: inside an RPR1-promoter hybrid RNA with tandem MS2 sites; ssRNA.
In short: (§1)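 Pumilio-1 PUF domain libraries, randomized at the three base-contacting residues of each repeat, were co-expressed with matching RNA elements from a centromeric plasmid in strain YBZ-1, which carries a LexA–MS2 coat fusion and a HIS3 reporter. Transformants grew for four days on SC-Leu (input) or on SC-Leu-His + 0.5 mM 3-AT (selection), and the repeat regions were PCR-amplified and Illumina-sequenced. The interaction score is the log change in variant frequency from input to selection. That logarithm is base 2, with a pseudocount of 1 where a variant was absent.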

Sequence	binding signal
GGCUAGAACUAGUGGAUCCCCCGGCGCCCGGCGGCUCGAGCCCGGGUAAGUGUAAAUAGUCUGCAUGCCGCCGGGCGCCAUGCCUGCAGGUCGACUCUAGAAAACAUG	6.45 log2 enrichment (interaction score)
GGCUAGAACUAGUGGAUCCCCCGGCGCCCGGCGGCUCGAGCCCGGGUAAGUGUAAUUAGUCUGCAUGCCGCCGGGCGCCAUGCCUGCAGGUCGACUCUAGAAAACAUG	5.14 log2 enrichment (interaction score)
GGCUAGAACUAGUGGAUCCCCCGGCGCCCGGCGGCUCGAGCCCGGGUAAGUGUAACUAGUCUGCAUGCCGCCGGGCGCCAUGCCUGCAGGUCGACUCUAGAAAACAUG	2.56 log2 enrichment (interaction score)

Each sequence was assayed against PUM1 PUF domain R4-WSG (Homo sapiens, UniProt Q14671 828-1176, N971W;H972S;Q975G) in the same assay as above. Settings: tags: N-Gal4 AD-HA kept; label: inside an RPR1-promoter hybrid RNA with tandem MS2 sites; ssRNA.
In short: as §1

Sequence	binding signal
GGCUAGAACUAGUGGAUCCCCCGGCGCCCGGCGGCUCGAGCCCGGGUAAGUGUAUAUAGUCUGCAUGCCGCCGGGCGCCAUGCCUGCAGGUCGACUCUAGAAAACAUG	3.48 log2 enrichment (interaction score)
GGCUAGAACUAGUGGAUCCCCCGGCGCCCGGCGGCUCGAGCCCGGGUAAGUGUAAAUAGUCUGCAUGCCGCCGGGCGCCAUGCCUGCAGGUCGACUCUAGAAAACAUG	1.85 log2 enrichment (interaction score)
GGCUAGAACUAGUGGAUCCCCCGGCGCCCGGCGGCUCGAGCCCGGGUAAGUGUACAUAGUCUGCAUGCCGCCGGGCGCCAUGCCUGCAGGUCGACUCUAGAAAACAUG	2.7 log2 enrichment (interaction score)
